# Values joined by “and” are separate entries in the source; they are usually repeats but may differ in a detail not shown here. Equal values may be shown once. Inconclusive results are not listed. A call without a number means that no potency is given here. Active and inactive are the calls of the source. Calls follow the shape of the dose curve; as a rule, active = well fitted curve in the direction sought with a large enough effect; inconclusive = small, poorly fitted or top-dose-only effect, or another doubt; inactive = no such curve, though single readings can be large; an effect the other way counts as inactive or inconclusive.
# Assays:
# [1] = qHTS assay to identify small molecule inhibitors of chordoma cells - UCH-2 (AID 1259356)
# [2] = P-glycoprotein substrates identified in KB-8-5-11 adenocarcinoma cell line, qHTS therapeutic library screen (AID 1346987); details: outcome: dose series up to 44.5 µM unless noted; also: nearly all actives have a fitted effect of over 65% in size
# Method in brief: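 Luminescence from CellTiter-Glo, read 5 min after addition, quantified survival of KB-8-5-11 (P-gp-overexpressing) cells exposed to compounds for 72 h. AC50 was derived from concentration-response curves.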
# Potency is read from the fitted curve at half-maximal effect.
SMILES,Potency [1],Potency [2]
O=C(CCCCCCCCCCCCC1CCCC1)Nc1ccc(S(=O)(=O)c2ccc(NC(=O)CCCCCCCCCCCCC3CCCC3)cc2)cc1,inactive,inactive
CCC(O)c1ccccc1 (stereo unspecified),inactive,inactive
CC(=O)[C@@]1(O)CC[C@H]2[C@@H]3C=C(Cl)C4=CC(=O)[C@@H]5C[C@@H]5[C@]4(C)[C@H]3CC[C@@]21C,inactive,inactive
O=C(O)CN(CC(=O)O)CC1=CC2C(=CC1=O)Oc1cc(O)c(CN(CC(=O)O)CC(=O)O)cc1C21OC(=O)c2ccccc21 (stereo unspecified),inactive,inactive
Cc1cc(=O)c(C(=O)N[C@@H](C(=O)N[C@@H]2C(=O)N3C(C(=O)O)=C(CSc4nnnn4C)CS[C@H]23)c2ccc(O)cc2)c[nH]1,inactive,inactive
CC[C@H]1OC(=O)C[C@@H](O)[C@H](C)[C@@H](O[C@@H]2O[C@H](C)[C@@H](O[C@H]3C[C@@](C)(O)[C@@H](O)[C@H](C)O3)[C@H](N(C)C)[C@H]2O)[C@@H](CC=O)C[C@@H](C)C(=O)/C=C/C(C)=C/[C@@H]1CO[C@@H]1O[C@H](C)[C@@H](O)[C@@H](OC)[C@H]1OC,inactive,inactive
O=S(=O)(O)CCCS(=O)(=O)O,inactive,inactive
C=CC[N+]1([C@H]2C[C@H]3[C@@H]4CC[C@H]5C[C@H](O)[C@@H](N6CCOCC6)C[C@]5(C)[C@H]4CC[C@]3(C)[C@H]2OC(C)=O)CCCC1,inactive,inactive
CCCCC,inactive,inactive
NC(=O)c1ccc[n+]([C@@H]2O[C@H](COP(=O)([O-])OP(=O)(O)OC[C@H]3O[C@@H](n4cnc5c(N)ncnc54)[C@H](O)[C@@H]3O)[C@@H](O)[C@H]2O)c1,inactive,inactive
O=C(O)CCCC/C=C(\c1ccccc1)c1cccnc1,inactive,inactive
CC[C@H](CC[C@@H](C)[C@H]1CC[C@H]2[C@@H]3CC=C4C[C@@H](O)CC[C@]4(C)[C@H]3CC[C@]12C)C(C)C,inactive,inactive
CC1CCCC(C)N1NC(=O)c1ccc(Cl)c(S(N)(=O)=O)c1 (stereo unspecified),inactive,inactive
CCCC(=O)O,inactive,inactive
C/C=C/C=C/C(=O)O,inactive,inactive
CC[C@@]1([C@@H]2O[C@@H]([C@H]3O[C@@](O)(CO)[C@H](C)C[C@@H]3C)C[C@@H]2C)CC[C@H]([C@]2(C)CC[C@]3(C[C@H](O)[C@@H](C)[C@@H]([C@@H](C)[C@@H](OC)[C@H](C)C(=O)O)O3)O2)O1 (stereo in doubt),inactive,6.51 µM (active) and 5.8 µM (active)
CC(C)(C)NCC(O)CSc1nc(-c2ccc(C(N)=O)s2)cs1 (stereo unspecified),inactive,inactive
NCC[C@H](O)C(=O)N[C@@H]1C[C@H](N)[C@@H](O[C@H]2O[C@H](CN)CC[C@H]2N)[C@H](O)[C@H]1O[C@H]1O[C@H](CO)[C@@H](O)[C@H](N)[C@H]1O,inactive,inactive
O=C(O)CCC/C=C\C[C@@H]1[C@@H](/C=C/[C@@H](O)COc2cccc(Cl)c2)[C@H](O)C[C@@H]1O,inactive,inactive
O=C(NNCNNC(=O)c1ccncc1)c1ccncc1,inactive,inactive
CCOC(=O)c1c[nH]c2cc(OCC(C)C)c(OCC(C)C)cc2c1=O,inactive,inactive
Cc1cc(C(=O)NCCc2ccc(S(=O)(=O)NC(=O)NN3CCCCCC3)cc2)no1,inactive,inactive
CC(C)(C)C(=O)OCC(=O)[C@H]1CC[C@H]2[C@@H]3CCC4=CC(=O)CC[C@]4(C)[C@H]3CC[C@]12C,inactive,inactive

SMILES,Potency [1],Potency [2]
CN1C(=O)OC(C)(C)C1=O,inactive,inactive
CCN1\C(=C/C=C/C=C/c2sc3ccccc3[n+]2CC)Sc2ccccc21,18.3 µM (active),16.4 µM (active)
CC(C)(CO)[C@@H](O)C(=O)NCCCC(=O)O,inactive,inactive
CCCCCCCCCCCCOCCCN,inactive,inactive
CC(C)[C@H](N)C(=O)OCC(CO)OCn1cnc2c(=O)[nH]c(N)nc21 (stereo partly specified),inactive,inactive
CC(C)(Oc1ccc(C2CCCc3ccccc32)cc1)C(=O)O (stereo unspecified),inactive,inactive
CC(=O)[O][Al][O]C(C)=O,inactive,inactive
CC12CCC(C1)C(C)(C)C2=O (stereo unspecified),inactive,inactive
COc1ccc(C[C@H](C)NC[C@@H](O)c2ccc(O)c(NC=O)c2)cc1,inactive,inactive
O=C1N=C2SCCN2C(=O)C1Cc1ccc(Cl)cc1 (stereo unspecified),inactive,inactive
CC(=O)N[C@@H]1C(O[C@H]2O[C@H](C(=O)O)C(O)[C@H](O)[C@H]2O)[C@H](O)[C@@H](CO)O[C@H]1O[C@@H]1C(C(=O)O)O[C@@H](O[C@H]2[C@H](O)[C@@H](CO)OC(O)[C@@H]2NC(C)=O)[C@H](O)[C@H]1O (stereo partly specified),inactive,inactive
[O-][N+](=Nc1ccccc1)c1ccccc1,inactive,inactive
CCCCCCOC(=O)c1cccnc1,inactive,inactive
Nc1ncnc2c1ncn2CCOCP(=O)(O)O,inactive,inactive
CCCCC[C@H](O)/C=C/[C@H]1[C@H](O)CC(=O)[C@@H]1CCCCCCC(=O)O,inactive,inactive
Cn1cc(NC(=O)c2cc(NC(=O)c3cc(NC=O)cn3C)cn2C)cc1C(=O)NCCC(=N)N,inactive,inactive
CO/N=C(\C(=O)N[C@@H]1C(=O)N2C(C(=O)O)=CCS[C@H]12)c1csc(N)n1,inactive,inactive
CCOC(=O)[C@@H](N)CS,inactive,inactive
C=C1[C@@H]2CC[C@@H](C2)C1(C)C,inactive,inactive
ClC(Cl)Cl,inactive,inactive
CC(C)C[C@@H](NC(=O)[C@@H](O)[C@H](N)Cc1ccccc1)C(=O)O,inactive,inactive
CNCC(=O)N[C@@H](CCCN=C(N)N)C(=O)N[C@H](C(=O)N[C@@H](Cc1ccc(O)cc1)C(=O)N[C@H](C(=O)N[C@@H](Cc1cnc[nH]1)C(=O)N1CCC[C@H]1C(=O)N[C@@H](C)C(=O)O)C(C)C)C(C)C,inactive,inactive
OC[C@H]1O[C@@](CO)(O[C@H]2O[C@H](CO)[C@@H](O)[C@H](O)[C@H]2O)[C@@H](O)[C@@H]1O,inactive,inactive

SMILES,Potency [1],Potency [2]
CO[C@H]1C[C@H](O[C@H]2[C@H](C)[C@@H](O[C@@H]3O[C@H](C)C[C@H](N(C)C)[C@H]3O)[C@@H](C)C[C@]3(CO3)C(=O)[C@H](C)[C@@H](O)[C@@H](C)[C@@H](C)OC(=O)[C@@H]2C)O[C@@H](C)[C@@H]1O,inactive,inactive
OCl,inactive,inactive
O=C(OCc1ccccc1)c1cccnc1,inactive,inactive
Nc1nc(=O)n([C@@H]2CS[C@H](CO)O2)cc1F,inactive,inactive
COc1ccc2cc([C@H](C)CO)ccc2c1,inactive,inactive
OC[C@@H](O)C(O)[C@H](O)CO,inactive,inactive
Cc1cc(C)c(NC(=O)C[C@H](CC(=O)O)c2cccc3ccccc23)c(C(=O)N2CCC3(CCCC3)CC2)c1,inactive,inactive
CN[C@@H]1[C@@H](O)[C@@H](O[C@@H]2[C@@H](O)[C@H](OC3OC(CN)=CCC3N)[C@@H](N)C[C@H]2N)OC[C@]1(C)O (stereo partly specified),inactive,inactive
CN(C)C(=O)CCSC(SCCC(=O)O)c1cccc(/C=C/c2ccc3ccc(Cl)cc3n2)c1 (stereo unspecified),inactive,inactive
CC(=O)Nc1ccc(OC(=O)c2ccccc2O)cc1,inactive,inactive
CC(=O)Nc1ccc(NC(=S)NC(=O)c2ccc(C(C)(C)C)cc2)cc1,inactive,6.51 µM (active) and 9.2 µM (active)
CN[C@@H]1[C@@H](O)[C@@H](O[C@@H]2[C@@H](O)[C@H](O[C@H]3O[C@H](CN)[C@@H](O)[C@H](O)[C@H]3O)[C@@H](N)C[C@H]2NC(=O)C(O)CN)OC[C@]1(C)O (stereo partly specified),inactive,inactive
CN[C@H](CC(C)C)C(=O)N[C@H]1C(=O)N[C@@H](CC(N)=O)C(=O)N[C@H]2C(=O)N[C@H]3C(=O)N[C@H](C(=O)N[C@@H](C(=O)O)c4cc(O)cc(O)c4-c4cc3ccc4O)[C@H](O)c3ccc(c(Cl)c3)Oc3cc2cc(c3O[C@@H]2O[C@H](CO)[C@@H](O)[C@H](O)[C@H]2O[C@H]2C[C@](C)(N)C(O)[C@H](C)O2)Oc2ccc(cc2Cl)[C@H]1O (stereo partly specified),inactive,inactive
O=P(O)(O)OP(=O)(O)OP(=O)(O)O,inactive,inactive
FCOC(C(F)(F)F)C(F)(F)F,inactive,inactive
C[C@@H]1C/C=C/C=C/C=C/C=C/[C@H](O[C@@H]2O[C@H](C)[C@@H](O)[C@H](N)[C@@H]2O)C[C@@H]2O[C@](O)(C[C@@H](O)C[C@H]3O[C@@H]3/C=C/C(=O)O1)C[C@H](O)[C@H]2C(=O)O,inactive,inactive
CC(/C=C/C=C(\C)C(=O)O[C@@H]1O[C@H](CO[C@@H]2O[C@H](CO)[C@@H](O)[C@H](O)[C@H]2O)[C@@H](O)[C@H](O)[C@H]1O)=C\C=C\C=C(C)\C=C\C=C(/C)C(=O)O[C@@H]1O[C@H](CO[C@@H]2O[C@H](CO)[C@@H](O)[C@H](O)[C@H]2O)[C@@H](O)[C@H](O)[C@H]1O,inactive,inactive
O=[N+]([O-])O[C@@H]1CO[C@H]2[C@@H]1OC[C@@H]2O,inactive,inactive
C(=C\c1ccncc1)/c1ccccc1,inactive,inactive
C[C@]12CC[C@@H]3c4ccc(O)cc4CC[C@H]3[C@@H]1CC[C@@H]2OP(=O)(O)O,inactive,20.6 µM (active)
O=C(NNCS(=O)(=O)O)c1ccncc1,inactive,inactive
C=CC1=C(C(=O)O)N2C(=O)[C@@H](NC(=O)/C(=N/OCC(=O)O)c3csc(N)n3)[C@H]2SC1 (stereo in doubt),inactive,inactive

# Source: PubChem BioAssay (NCATS)
